Inconclusive results are not listed. Where a structure was tested more than once in an assay, its records may differ in their call. Calls of active or inactive are those of the source. Rule for the calls: active = hit-call score of the fitted dose curve at least 0.9, where 1 is the maximum; inconclusive = response in the unintended direction; inactive = score below 0.9.
test: CCTE_Mundy_HCI_iCellGluta_NOG_NeuriteLength: CCTE's Neurite Outgrowth Assay in iCellGluta cells for Neurite Length, Mundy Lab (AID 2284318)
Method: CCTE_Mundy_HCI_iCellGluta_NOG is a multiplexed, cell-based-readout assay that uses iCell GlutaNeurons from FUJIFILM Cellular Dynamics, Inc. (FCDI), human glutamatergic enriched neurons derived from induced pluripotent stem (iPS) cells, with measurements taken at 50.33 hours after chemical dosing in a microplate: 96-well plate.CCTE_Mundy_HCI_iCellGluta_NOG_NeuriteLength is one of four components of the CCTE_Mundy_HCI_iCellGluta_NOG assay. It measures neurite outgrowth related to neurite length using High Content Imaging of fluorescently labelled markers.Data from the assay component CCTE_Mundy_HCI_iCellGluta_NOG_NeuriteLength was analyzed at the endpoint CCTE_Mundy_HCI_iCellGluta_NOG_NeuriteLength in the positive analysis fitting direction relative to DMSO as the negative control and baseline of activity. Using a type of morphology reporter, loss-of-signal activity can be used to understand developmental effects.
Exposure starts 2 hours post-plating by adding 10 ul of the working solution to 90 ul of media in the wells for a 1/10 dilution. Forty-eight hours after chemical treatment cells are fixed by direct addition of 100 ul of warm (37C) Dulbecco's phosphate buffered saline (DPBS) fixative solution containing 8% paraformaldehyde, 8% sucrose, and 0.1% of 3 mg/ml Hoechst 33342 into each well. Primary antibodies are prepared by dilution in Immunocytochemical Staining Buffer (ISB), 10X Dulbecco's PBS, 0.1% Saponin, 5% Bovine Serum Albumin, 0.5% NaN3 (Sodium Azide) and betaIII-tubulin (rabbit anti-betaIII-tubulin, 1:800) followed by Alexa Fluor-488 secondary (1:500) to label neuronal cell bodies and neurites. A Cellomics ArrayScan VTi HCS Reader is used for automated image acquisition and analysis of neurite outgrowth.

Row | SMILES | outcome | AC50
1 | O=S(=O)(O)C(F)(F)C(F)(F)C(F)(F)C(F)(F)C(F)(F)C(F)(F)C(F)(F)C(F)(F)F | inactive | 
2 | O=S1OCC2C(CO1)C1(Cl)C(Cl)=C(Cl)C2(Cl)C1(Cl)Cl (centres undefined) |  | 8.78 µM (active)
3 | O=C(O)COc1ccc(Cl)cc1Cl | inactive | 
4 | CC(C)N(C(=O)COc1nnc(C(F)(F)F)s1)c1ccc(F)cc1 | inactive | 
5 | COP(=O)(OC)OC=C(Cl)Cl |  | 12.9 µM (active)
6 | CC1(C)C(C=C(Cl)Cl)C1C(=O)OC(C#N)c1ccc(F)c(Oc2ccccc2)c1 (centres undefined) | inactive | 9.9 µM (active)
7 | CC[C@H](C)[C@H]1O[C@]2(C=C[C@@H]1C)C[C@@H]1C[C@@H](C/C=C(\C)[C@@H](O[C@H]3C[C@H](OC)[C@@H](O[C@H]4C[C@H](OC)[C@@H](O)[C@H](C)O4)[C@H](C)O3)[C@@H](C)/C=C/C=C3\CO[C@@H]4[C@H](O)C(C)=C[C@@H](C(=O)O1)[C@]34O)O2 (tested in a mixture with another compound) |  | 3.44 µM (active)
8 | CNC(=O)CSP(=S)(OC)OC | inactive | 
9 | O=C(O)C(F)(F)C(F)(F)C(F)(F)C(F)(F)C(F)(F)C(F)(F)C(F)(F)F | inactive | 
10 | CCC(C)(C)C(=O)OC1=C(c2ccc(Cl)cc2Cl)C(=O)OC12CCCCC2 |  | 21.9 µM (active)
11 | COP(=S)(OC)Oc1ccc([N+](=O)[O-])cc1 |  | 21.6 µM (active)
12 | O=[N+]([O-])/N=C1\NCCN1Cc1ccc(Cl)nc1 |  | 15 µM (active)
13 | CC1(c2ccc(Oc3ccccc3)cc2)OC(=O)N(Nc2ccccc2)C1=O (centres undefined) | inactive | 

Reference: PubChem BioAssay (EPA / NIEHS)
